# From the antibiotic and cytotoxicity screens of Wong et al. (2023)
# The campaign covered roughly 39,000 compounds. About 3,300 (8.5%) were called active. This is one part of a sample in which actives are shown more often than they occur.
# System: HepG2
# Experiment: cytotoxicity call (relative viability < 0.9)
# Conditions: 10 µM
row,SMILES,cytotoxicity call
1,NCc1cccc2c1OCCCO2,inactive
2,COc1ccc2c3c([nH]c2c1)[C@H](CO)N(C[C@]13CN(C1)S(=O)(=O)c1cccs1)C(=O)c1ccccc1,inactive
3,COc1ccc([Si](C)(C)[C@@H]2[C@@H](CCn3cc(CCO)nn3)O[C@]3(C(=O)N(C)c4ccccc43)[C@H]2C)cc1,inactive
4,CN(C)CCCNC(=O)C[C@@H]1CC[C@@H]2[C@H](COc3ccc(NC(=O)c4ccccc4F)cc3C(=O)N2C)O1,inactive
5,C[C@@H]1CN([C@H](C)CO)C(=O)c2cc(NC(=O)Nc3ccccc3)ccc2O[C@@H](C)CCCCO[C@H]1CN(C)C(=O)Cc1ccccc1,inactive
6,CCNC(=O)c1csc(N)n1,inactive
7,CC(C)NC(=O)Nc1ccc2c(c1)CC(=O)N([C@@H](C)CO)C[C@@H](C)[C@H](CN(C)Cc1ccc(-c3ccccc3)cc1)O2,inactive
8,Cc1cccc2c3c(ccc12)C1=C(C(=O)C3=O)C(C)CO1 (configuration not stated),active
9,C[C@@H]1CN([C@H](C)CO)C(=O)c2cc(NC(=O)Cc3ccccc3)ccc2O[C@@H](C)CCCCO[C@H]1CN(C)Cc1ccc(Cl)c(Cl)c1,active
10,C[C@H]1CN([C@@H](C)CO)C(=O)Cc2cc(NC(=O)NC3CCCCC3)ccc2O[C@@H]1CN(C)Cc1ccc(C(=O)Nc2ccccc2N)cc1,inactive
11,C[C@@H]1CN([C@H](C)CO)C(=O)c2cc(NC(=O)CCCN(C)C)ccc2O[C@@H](C)CCCCO[C@H]1CN(C)CC1CCCCC1,inactive
12,Cc1ccc(S(=O)(=O)N(C)C[C@@H]2Oc3ccc(NC(=O)Cn4cnnn4)cc3CC(=O)N([C@@H](C)CO)C[C@@H]2C)cc1,inactive
13,COc1ccc([Si](C)(C)[C@@H]2[C@@H](CCO)O[C@]3(C(=O)N(Cc4ccc(N(C=O)c5ccccc5)cc4)c4ccccc43)[C@H]2C)cc1,active
14,COc1ccc(C(=O)Nc2ccc(CN3C(=O)[C@]4(O[C@H](CC(=O)N5Cc6ccccc6C[C@H]5CO)[C@@H]([Si](C)(C)c5ccc(OC)cc5)[C@@H]4C)c4ccccc43)cc2)cc1,active
15,COc1ccc(NC(=O)Nc2ccc3c(c2)CC(=O)N([C@@H](C)CO)C[C@@H](C)[C@@H](CN(C)CC2CCCCC2)O3)cc1,inactive
16,COc1ccc(NC(=O)Nc2cccc3c2O[C@@H](CN(C)Cc2ccc(C(F)(F)F)cc2)[C@@H](C)CN([C@@H](C)CO)C3=O)cc1,inactive
17,COCCNCCn1cnc2c1c(=O)[nH]c(=O)n2C,inactive
18,COc1ccccc1[C@@H](NC(=O)C1CCN(CCOc2ccc(Cl)cc2Cl)CC1)c1ccccn1,inactive
19,CCc1ccc(NC(=N)N=C(N)N)cc1,inactive
20,C[C@H](CO)N1C[C@H](C)[C@H](CN(C)Cc2ccc(Oc3ccccc3)cc2)Oc2ccc(NC(=O)NC3CCCCC3)cc2CC1=O,inactive
21,C[C@@H]1CCCCO[C@H](CN(C)S(C)(=O)=O)[C@H](C)CN([C@@H](C)CO)C(=O)c2cc(NC(=O)CCCN(C)C)ccc2O1,inactive
22,CCC(=O)OCC(=O)C1(OC(=O)CC)C(C)CC2C3CCC4=CC(=O)C=CC4(C)C3(F)C(O)CC21C (configuration not stated),inactive
23,C[C@@H]1CN([C@H](C)CO)C(=O)c2cc(NC(=O)NC3CCCCC3)ccc2O[C@@H](C)CCCCO[C@@H]1CN(C)Cc1ccc(Cl)c(Cl)c1,inactive

row,SMILES,cytotoxicity call
1,COC(=O)C[C@H]1CC[C@@H]2[C@H](COC[C@@H](O)CN2S(=O)(=O)c2cn(C)cn2)O1,inactive
2,C=CN1CCCC1=O,inactive
3,COc1cccc(-n2cc(C(=O)NO)nn2)c1,inactive
4,CO[C@H]1CN(C)C(=O)c2ccc(NS(=O)(=O)c3ccccc3)cc2OC[C@H](C)N(C(=O)NC(C)C)C[C@@H]1C,inactive
5,O=C(CCCCCNC(=O)OCc1ccc(CO[C@H]2C[C@@H](c3ccc(C(F)(F)F)cc3)C=C(C(=O)N3CCN(Cc4ccccc4)CC3)O2)cc1)NO,inactive
6,COC(=O)[C@@H](C)N(C#N)c1nc(C)cc(C)n1,inactive
7,Cc1ccc(S(=O)(=O)N(C)C[C@@H]2Oc3ccc(NS(=O)(=O)c4c(C)noc4C)cc3C(=O)N([C@@H](C)CO)C[C@H]2C)cc1,inactive
8,Cc1noc(C)c1NC(=O)N(C)C[C@@H]1Oc2ccc(NC(=O)CCCN(C)C)cc2C(=O)N([C@@H](C)CO)C[C@@H]1C,inactive
9,CCCCCCCCCCCCC[N+](C)(C)Cc1ccccc1,active
10,O=S(=O)(NCC[C@@H]1CC[C@@H](NS(=O)(=O)c2ccccc2Cl)[C@H](CO)O1)c1ccc(F)cc1,inactive
11,Cc1noc(C)c1S(=O)(=O)N(C)C[C@@H]1Oc2ccc(NC(=O)Cc3cn(C)c4ccccc34)cc2CC(=O)N([C@@H](C)CO)C[C@@H]1C,inactive
12,Cc1ccc(S(=O)(=O)N2C[C@H](O)COC[C@H]3O[C@@H](CC(=O)NCc4ccc(Cl)c(Cl)c4)CC[C@@H]32)cc1,active
13,C[C@@H]1CN([C@H](C)CO)C(=O)c2cccc(NC(=O)c3ccc(-c4nccs4)cc3)c2O[C@H]1CN(C)Cc1ccc(C(F)(F)F)cc1,inactive
14,C[C@@H]1CCCCO[C@@H](CN(C)C)[C@H](C)CN([C@H](C)CO)C(=O)c2cc(NC(=O)Nc3cccc4ccccc34)ccc2O1,inactive
15,COc1ccc(S(=O)(=O)Nc2ccc3c(c2)C(=O)N([C@@H](C)CO)C[C@@H](C)[C@@H](CN(C)Cc2ccc(C(F)(F)F)cc2)OCCCC[C@@H](C)O3)cc1,active
16,CCNC(=O)CCC(N)C(=O)[O-].[K+] (configuration not stated),inactive
17,O=C(C[C@@H]1C[C@@H]2c3cc(NS(=O)(=O)c4ccc(F)cc4)ccc3O[C@@H]2[C@H](CO)O1)N1CCCCC1,inactive
18,CCS(=O)(=O)Nc1ccc2c(c1)C(=O)N(C)C[C@@H](OC)[C@H](C)CN(Cc1cccnc1)[C@H](C)CO2,inactive
19,CC1(C)CCC2=C(O1)C(=O)c1ccccc1C2=O [alpha-LAPACHONE ],inactive
20,COc1cccc(S(=O)(=O)N(C)C[C@@H]2Oc3cc(C#CCC(C)C)ccc3S(=O)(=O)N([C@@H](C)CO)C[C@@H]2C)c1,inactive
21,Cc1ccc(S(=O)(=O)N(C)C[C@H]2OCCCC[C@H](C)Oc3ccc(NC(=O)Nc4ccc(F)cc4)cc3C(=O)N([C@@H](C)CO)C[C@H]2C)cc1,inactive
22,C[N+](C)(C)C[C@H](O)CC(=O)O,inactive
23,Cc1noc(C)c1NC(=O)Nc1ccc2c(c1)C(=O)N([C@H](C)CO)C[C@@H](C)[C@H](CN(C)Cc1ccc(Cl)c(Cl)c1)OCCCC[C@H](C)O2,inactive

row,SMILES,cytotoxicity call
1,CO[C@H]1CN(C(=O)c2ccnnc2)[C@H]2COC[C@@H]12,inactive
2,C[C@@H]1CCCCO[C@@H](CN(C)C(=O)CCCN(C)C)[C@H](C)CN([C@H](C)CO)C(=O)c2cc(NC(=O)Nc3cccc4ccccc34)ccc2O1,inactive
3,CC[C@@H](C)n1ncn(-c2ccc(N3CCN(c4ccc(OC[C@H]5CO[C@](Cn6cncn6)(c6ccc(Cl)cc6Cl)O5)cc4)CC3)cc2)c1=O,active
4,C[C@@H]1CN([C@@H](C)CO)C(=O)CCCn2cc(nn2)CO[C@H]1CN(C)S(=O)(=O)c1ccc(Oc2ccccc2)nc1,inactive
5,CS(=O)(=O)N1CC[C@@H]2OCCN(C(=O)c3cccnc3)[C@@H]2C1,inactive
6,C[C@@H]1CCCCO[C@H](CN(C)S(=O)(=O)c2ccc(Cl)cc2)[C@@H](C)CN([C@H](C)CO)C(=O)c2cc(NS(=O)(=O)c3ccc(Cl)cc3)ccc2O1,inactive
7,Cc1ccc(S(=O)(=O)N(C)C[C@H]2OCCCC[C@@H](C)Oc3ccc(NS(=O)(=O)c4ccc(Cl)cc4)cc3C(=O)N([C@H](C)CO)C[C@H]2C)cc1,inactive
8,C[C@@H]1CN([C@@H](C)CO)C(=O)c2cc(NC(=O)CCCN(C)C)ccc2O[C@H]1CN(C)C(=O)Nc1ccc(F)cc1,inactive
9,Oc1c(Cl)cc(Cl)c(Cl)c1Cc1c(O)c(Cl)cc(Cl)c1Cl,active
10,C[C@@H]1CCCCO[C@@H](CN(C)C(=O)Nc2ccccc2)[C@@H](C)CN([C@H](C)CO)C(=O)c2cc(NC(=O)Nc3cccc4ccccc34)ccc2O1,inactive
11,COc1ccccc1NC(=O)N(C)C[C@@H]1Oc2ncc(C#CCN(C)C)cc2C(=O)N([C@@H](C)CO)C[C@H]1C,active
12,C[C@H](CO)N1C[C@H](C)[C@H](CN(C)S(=O)(=O)c2cccs2)Oc2ccc(NC(=O)CCN3CCOCC3)cc2CC1=O,inactive
13,C[C@H](CO)N1C[C@H](C)[C@H](CN(C)C(=O)CCC(F)(F)F)OCCCC[C@H](C)Oc2ccc(NC(=O)Cc3ccccc3)cc2C1=O,inactive
14,COc1ccc(S(=O)(=O)N(C)C[C@H]2Oc3ccc(NS(=O)(=O)c4cccs4)cc3C(=O)N([C@@H](C)CO)C[C@@H]2C)cc1,inactive
15,C[C@@H]1CN([C@@H](C)CO)C(=O)c2cc(NS(=O)(=O)c3ccc(F)cc3)ccc2O[C@@H](C)CCCCO[C@@H]1CN(C)C(=O)Nc1ccc(F)cc1,inactive
16,C[C@@H]1CCCCO[C@@H](CN(C)Cc2ccccc2)[C@@H](C)CN([C@@H](C)CO)C(=O)c2cc(NC(=O)Nc3ccc(F)cc3)ccc2O1,inactive
17,C[C@@H]1CCCCO[C@@H](CN(C)C(=O)Nc2ccccc2)[C@@H](C)CN([C@H](C)CO)C(=O)c2cc(NC(=O)Nc3ccc(C(F)(F)F)cc3)ccc2O1,active
18,COc1ccc(S(=O)(=O)Nc2ccc3c(c2)C(=O)N([C@@H](C)CO)C[C@@H](C)[C@@H](CN(C)Cc2ccc(-c4ccccc4)cc2)O3)cc1,active
19,C[C@@H]1CCCCO[C@H](CN(C)C(=O)Cc2ccccc2)[C@H](C)CN([C@H](C)CO)C(=O)c2cc(NC(=O)Nc3ccc(F)cc3)ccc2O1,inactive
20,Cc1noc(C)c1S(=O)(=O)Nc1cccc2c1O[C@@H](CN(C)S(=O)(=O)c1cn(C)cn1)[C@@H](C)CN([C@H](C)CO)C2=O,inactive
21,C[C@H](CO)N1C[C@H](C)[C@H](CN(C)C(=O)Nc2ccccc2)Oc2ccc(NS(=O)(=O)c3cn(C)cn3)cc2C1=O,active
